A selection: hits, their analogues and other compounds. The true share with any hit is near 2.5%.
Bst PK mod: alters activity of Bacillus stearothermophilus pyruvate kinase. purified pyruvate kinase, luminescence ATP production; ribose 5-phosphate activator present at AC10. Potency, µM. 51,000 tested, 1.2% active; in the data active means potency below about 11 µM; inconclusive means mostly about 12 µM to 25 µM;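 the screen sought inhibitors and activators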;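 further: scaled between full activation by ribose 5 phosphate and full inhibition by luteolin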
Luciferase inh: inhibitors of firefly luciferase. P08659. purified firefly luciferase, luminescence, 8 min. Potency, µM (highest dose often 57.1 µM), without a hit: top-dose activity change, negative = inhibition, most hits filed as inhibitors. 72,000 tested, 2.2% active. AID 411; active means well fitted inhibition curve with a large enough effect; inconclusive means small, poorly fitted or top-dose-only effect; further: nearly all actives have a fitted effect of over 40% in size
Target sequence (P08659 whole entry, looked up): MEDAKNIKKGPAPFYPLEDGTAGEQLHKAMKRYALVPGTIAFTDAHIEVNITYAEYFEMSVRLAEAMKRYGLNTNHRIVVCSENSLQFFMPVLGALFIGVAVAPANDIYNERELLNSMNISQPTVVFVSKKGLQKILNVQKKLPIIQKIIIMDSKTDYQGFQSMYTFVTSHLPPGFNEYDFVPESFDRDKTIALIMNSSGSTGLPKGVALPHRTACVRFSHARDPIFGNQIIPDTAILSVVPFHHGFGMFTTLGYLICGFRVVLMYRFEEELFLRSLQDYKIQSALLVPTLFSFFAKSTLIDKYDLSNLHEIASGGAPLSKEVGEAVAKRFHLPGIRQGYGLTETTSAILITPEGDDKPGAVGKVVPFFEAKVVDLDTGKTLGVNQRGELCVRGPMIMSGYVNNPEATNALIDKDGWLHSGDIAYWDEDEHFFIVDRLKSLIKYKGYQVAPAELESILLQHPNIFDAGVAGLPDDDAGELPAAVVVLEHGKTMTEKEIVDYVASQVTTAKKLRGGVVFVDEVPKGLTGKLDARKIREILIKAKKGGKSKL
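Titration-based qHTS; buffer 50 mM imidazole pH 7.2, 50 mM KCl, 7 mM MgCl2, 10 uM ATP, 0.01% Tween 20, 0.05% BSA; luciferase/luciferin detector mix added after compound; 8 min, ambient; luminescence.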
* = called active by the depositor; ! = not confirmed by another sample; [ ] = dose if it differs, or a comment. Unless noted, on the % scale 0 is the no-effect control and ±100 the full control effect; potency means the concentration at half of the fitted maximal effect.

How did CCOc1ccc2c(c1)sc(=NC(=O)C1CC1)n2C do in these assays?
Bst PK mod: inactive; Luciferase inh: 13µM*

Results for O=S(=O)(O)n1ccnc1 (tested in a mixture with another compound) ?
Luciferase inh: 1%[11.4 µM]

How did O=c1c(-c2ccccc2)n[nH]c2ccccc12 do in these assays?
Bst PK mod: inactive; Luciferase inh: 13µM*

Results for Cc1cccc(/C=C\c2ccccc2)n1 ?
Luciferase inh: 7.9µM*

What do the screens show for `CN(c1ccccc1C(=O)O)S(C)(=O)=O`?
Bst PK mod: >57; Luciferase inh: 0%

Results for COc1ccc(NC(=O)c2sc(SC)nc2N)cc1 ?
Luciferase inh: -30%

What do the screens show for `CC(C)(C)C(=O)Nc1ccc(-c2cn3ccsc3n2)cc1`?
Bst PK mod: 1.6*; Luciferase inh: 1µM*

How did Cc1c(C(=O)Nc2ccncc2)oc2ccccc12 do in these assays?
Bst PK mod: >57; Luciferase inh: -10%

How did COCCNc1ncnc2nc[nH]c12 do in these assays?
Bst PK mod: >57; Luciferase inh: 1%

What do the screens show for `CC(C)CCC[C@@H](C)[C@@H]1CC[C@@H]2[C@H]3CC[C@H]4C[C@@H](N)CC[C@@]4(C)[C@@H]3CC[C@]21C`?
Luciferase inh: 3%[11.4 µM]

What do the screens show for `Cc1ccc(S(=O)(=O)N=Nc2c(O)[nH]c3cc(O)c(C(=O)O)cc23)cc1`?
Luciferase inh: 3%[11.4 µM]

How did N#Cc1c(/N=C/c2cccs2)sc2c1CCC2 do in these assays?
Bst PK mod: inconclusive; Luciferase inh: 10µM*

How did CCCC(=O)Nc1nc2ccc(OCC)cc2s1 do in these assays?
Luciferase inh: 13µM*

How did O=C1[C@H]2[C@H]3[C@H](O)[C@H](O)C/C(=N/OCc4ccccc4)[C@@H]3CC[C@@H]2C(=O)N1Cc1ccc2c(c1)OCO2 do in these assays?
Luciferase inh: 1%[11.4 µM]

What do the screens show for `Cn1c(NCc2ccccc2O)nc2ccccc21`?
Bst PK mod: >57; Luciferase inh: 0%

What do the screens show for `O=C(Nc1ccc(N2CCCC2=O)cc1)c1cccc(F)c1`?
Luciferase inh: -13%

How did O=S(=O)(Nc1ccc2c(c1)OCCO2)c1cccs1 do in these assays?
Bst PK mod: 4.2*; Luciferase inh: -25%

What do the screens show for `Cc1ccc(N2CC(C(=O)NC3=NCCS3)CC2=O)cc1` (stereo not given)?
Bst PK mod: >57; Luciferase inh: 4%

What do the screens show for `Cc1cccc(NC(=O)c2ccc(S(=O)(=O)N(C)C)cc2)n1`?
Bst PK mod: >57; Luciferase inh: -2%

How did CC(=O)Nc1ccc(NC(=O)c2ccco2)cc1 do in these assays?
Luciferase inh: -9%

Results for COc1ccccc1-c1ccc2ncnc(N3CCNCC3)c2c1 ?
Luciferase inh: 0%[2.29 µM]

Results for Clc1ccc2c(NC3CCC(N4CCCCC4)CC3)ccnc2c1 (stereo not given) ?
Luciferase inh: 2%[11.4 µM]

What do the screens show for `C[C@@]12CCC(=O)C=C1CC[C@H]1[C@H]3CC[C@](O)(C(=O)CO)[C@]3(C)CC[C@@H]12`?
Luciferase inh: 1%

Results for O=c1c(-c2ccc3c(c2)OCCO3)coc2cc(O)cc(O)c12 ?
Bst PK mod: 6*; Luciferase inh: inconclusive

Results for Cc1cc(-c2ccc(Cl)cc2)n2nc(N)nc2n1 ?
Bst PK mod: inconclusive; Luciferase inh: 0%

How did COC(=O)C/C=C\[C@@H](C)[C@@H](/C=N\O[C@@H](C)c1cn([C@H]2COC[C@H]2O)nn1)OC do in these assays?
Luciferase inh: -1%[11.4 µM]

Results for Cc1nc(Nc2ccc3c(c2)OCCO3)c2oc3ccccc3c2n1 ?
Bst PK mod: 4.3*; Luciferase inh: -4%

How did COc1ccc(N(C)S(=O)(=O)c2ccc3c(c2)CCC(=O)N3)cc1 do in these assays?
Bst PK mod: >57; Luciferase inh: 4%

What do the screens show for `O=C(C[C@@H]1C=Cc2ccccc2N1C(=O)c1ccccc1)c1ccccc1`?
Luciferase inh: 2%[11.4 µM]

What do the screens show for `COc1ccc(-c2cc(=O)c3ccccc3s2)cc1`?
Bst PK mod: 0.88*; Luciferase inh: 16µM*

How did COC(=O)c1ccc(CSc2nc(N)cc(N)n2)cc1 do in these assays?
Bst PK mod: >57; Luciferase inh: -20%

What do the screens show for `CC(C)=CC(=O)Nc1ccccc1C(N)=O`?
Bst PK mod: >57; Luciferase inh: 1%

Results for CCOc1ccc2c(c1)sc1nc(C(=O)OC)cc(=O)n12 ?
Luciferase inh: 1%

What do the screens show for `CN1CCN(CCCN)CC1`?
Luciferase inh: 2%[11.4 µM]

How did N#Cc1cc2sc3nc4ccccc4n3c2cc1C#N do in these assays?
Bst PK mod: >57; Luciferase inh: 0%

What do the screens show for `CCOC(=O)c1[nH]c2cc3c(cc2c1NC(=O)CN1CC(C)CC(C)C1)OCO3` (stereo not given)?
Bst PK mod: 3.5*; Luciferase inh: -1%[25.5 µM]

Results for N#Cc1c(NC(=O)C(F)(F)F)sc2c3c(=O)c4ccccc4c(=O)c=3oc3ccccc3c12 ?
Luciferase inh: -1%[11.4 µM]

What do the screens show for `COCCn1c(C)cc(C(=O)CSc2nnc(C)s2)c1C`?
Bst PK mod: inconclusive; Luciferase inh: 10µM*

Results for O=C(O)C[C@H]1OCC=C2C[N@@+]3([O-])CC[C@]45c6ccccc6N[C@@H]4[C@@H]1[C@H]2C[C@H]53 ?
Luciferase inh: 3%[11.4 µM]

How did O=C(CSc1ccc(Cl)cc1)N1CCOCC1 do in these assays?
Bst PK mod: >57; Luciferase inh: -1%

What do the screens show for `CC(C)c1ccc2c(c1)CC[C@@H]1[C@@](C)(CN)CCC[C@@]21C`?
Luciferase inh: 1%[11.4 µM]

What do the screens show for `COC(=O)C/C=C\[C@@H](C)[C@@H]1C=C[C@H](OC(C)=O)[C@H](COC(C)=O)O1`?
Luciferase inh: 1%[11.4 µM]

Results for Cn1c(Sc2ccc(-c3cccnc3)n2C)ccc1-c1cccnc1 ?
Luciferase inh: 4%[11.4 µM]

Results for COCCn1c(C)cc(C(=O)COC(=O)c2cc3c(s2)CCC3)c1C ?
Bst PK mod: >57; Luciferase inh: -5%

What do the screens show for `C=C(C)CNCCN`?
Luciferase inh: 3%[11.4 µM]

How did O=C1c2ccccc2-c2n[nH]c3cccc1c23 do in these assays?
Luciferase inh: 0%

What do the screens show for `O=C(CN1C(=O)c2ccccc2C1=O)[C@@H](O)CN1C(=O)c2ccccc2C1=O`?
Luciferase inh: 4%[11.4 µM]

Results for O=C(c1ccccc1)n1c(=S)nc2ccccn21 ?
Bst PK mod: 2.2*; Luciferase inh: 1.3µM*

Results for COCCCNc1ncnc2nc[nH]c12 ?
Luciferase inh: 6.3µM*

Results for O=C(/C=C\c1ccc(O)c(O)c1)OCCc1ccccc1 ?
Luciferase inh: -6%

What do the screens show for `C[C@H](O/N=C1/[C@H]2O[C@@H]2[C@@H](O)[C@H]2[C@H]1CCn1c(=O)n(-c3ccccc3)c(=O)n12)c1cn([C@H](CO)Cc2ccccc2)nn1`?
Luciferase inh: 1%[11.4 µM]

Results for c1ccc(CCc2ccccc2-c2nc(-c3cccnc3)no2)cc1 ?
Luciferase inh: 2%

Results for CCCCCN=c1ccn(Cc2ccccc2)c2ccccc12 ?
Luciferase inh: 25µM*

Results for O=c1c(-c2ccc(Cl)cc2)nc2cnc(N3CCOCC3)nc2n1C[C@H]1CCCO1 ?
Luciferase inh: 2%[11.4 µM]

What do the screens show for `N=C1C(c2ccccc2)=C(O)C2CCc3ccccc3N12` (stereo not given)?
Luciferase inh: 0%

Results for O=C(NC1CCCCCCC1)c1ccc2c(c1)OCO2 ?
Luciferase inh: 16µM*

How did CCSc1nc(N)c2c3c(sc2n1)CCC3 do in these assays?
Bst PK mod: >26; Luciferase inh: -16%[25.5 µM]

What do the screens show for `c1ccc2c(Oc3ccc4c(c3)OCO4)nncc2c1`?
Bst PK mod: inactive; Luciferase inh: 16µM*

From PubChem
